Each structure is given as a SMILES string. Inconclusive results are not listed. Active and inactive are the calls of the source. Calls come from the whole dose curve; as a rule, active = well fitted cell-killing curve with a large enough effect in the repeat runs; inconclusive = weak or mixed curves, or effect the other way; inactive = no such curve, though single readings can be large or run the other way.

The nature of the experiment: qHTS assay to identify small molecule antagonists of the peroxisome proliferator-activated receptor gamma (PPARg) signaling pathway - cell viability counter screen (AID 743194). Note: nearly all actives have a fitted effect of over 55% in size. The settings on record: PPARg-bla HEK293H viability, CellTiter-Glo luminescence, 17 h; series mostly up to 62.6 µM. The source says:
U.S. Tox21 Program National Center for Advancing Translational Sciences [NCATS] NIH Chemical Genomics Center [NCGC] U.S. Environmental Protection Agency [EPA] National Institutes of Environmental Health Sciences [NIEHS] National Toxicology Program [NTP] U.S. Food and Drug Administration [FDA] Tox21 Assay Overview: The peroxisome proliferator-activated receptors (PPARs) are lipid-activated transcription factors of the nuclear receptor superfamily with three distinct subtypes namely PPAR alpha, PPAR delta (also called PPAR beta) and PPAR gamma (PPARg). All these subtypes heterodimerize with Retinoid X receptor (RXR) and these heterodimers regulate transcription of various genes. PPAR-gamma receptor (glitazone receptor) is involved in the regulation of glucose and lipid metabolism. To identify the compounds that activate PPAR-gamma signaling, GeneBLAzer PPAR gamma UAS-bla HEK293H cell line (Invitrogen, Carlsbad, CA, USA) containing a beta-lactamase reporter gene under the control of an Upstream Activator Sequence (UAS) was used to screen the Tox21 compound library. The cytotoxicity of the Tox21 compound library against the PPARg-bla cell line was tested in parallel by measuring the cell viability using CellTiter-Glo assay in the same wells.
Tox21 Assay Protocol Summary: PPARg-bla cells were dispensed at 3000 cells/5uL/well in 1536-well black wall/clear bottom plates using a Multidrop Combi (Thermo Fisher Scientific, Waltham, MA) dispenser. After the assay plates were incubated at 37 C and 5% CO2 for 5 h, 23 nL of compounds dissolved in DMSO, positive controls or DMSO only was transferred to the assay plate by a Pintool station (Kalypsys, San Diego, CA), followed by addition of 1ul Rosiglitazone (50 nM, final concentration in the wells). The assay plates were incubated at 37 C for 17 h, and then 1 uL of LiveBLAzerTM B/G FRET substrate was added using a Bioraptr Flying Reagent Dispenser (FRD) workstation (Beckman Coulter, Indianapolis, IN, USA). The assay plates were incubated at room temperature for 1 h and fluorescence intensity was measured by an Envision plate reader (PerkinElmer, Shelton, CT). For cell viability readout that measures cytotoxicity, 4 ul/well of CellTiter-Glo reagent was added into the assay plates using a Flying Reagent Dispenser. After 30 min incubation at room temperature, the luminescence intensity in the plates was measured using a ViewLux plate reader (PerkinElmer).
(In general: In qHTS, concentration-response curves come from the screen itself.)
`O=S(=O)(O)OOS(=O)(=O)O`: the outcome was inactive.
On to `O=C(O)c1cc(Oc2ccc(C(F)(F)F)cc2Cl)ccc1[N+](=O)[O-]`, for which the molecule was classed as inactive.
With `COP(=S)(OC)SCN1C(=O)c2ccccc2C1=O`, the molecule was called inactive.
The entry for `Sc1ccccc1` is “inactive”; for `Cc1ccccc1N` it is “inactive”.
Then `O=C(O)C(Br)Br`, with “inactive”; and `O=C(O)Cc1ccccc1`, with “inactive”.
Then `OCC(O)CCl` (stereo not given), with “inactive”; and `CNC(=O)O/N=C/C(C)(C)SC`, with “inactive”.
For the molecule `COS(=O)(=O)OC`, the outcome was inactive.
On to `NNc1ccccc1`, for which the molecule was called inactive.
Then `CCCCCCCCCCCCCCCCCC(=O)O`, with “inactive”.
`CCOc1ccc(N)cc1`: the molecule was called inactive.
As to `Nc1cc(Cl)cc(Cl)c1`, the outcome was inactive.
Then `O=[N+]([O-])c1ccc(Cl)c(Cl)c1`, with “inactive”; and `[N-]=[N+]=CC(=O)OC[C@H](N)C(=O)O`, with “inactive”; and `C=CCN=C=S`, with “inactive”.
The entry for `C=CC(=O)OCC(CC)CCCC` (stereo not given) is “inactive”; for `COC(C)(C)CCCC(C)C/C=C/C(C)=C/C(=O)OC(C)C` (stereo not given) it is “inactive”.
The entry for `Cc1cccc(C)c1N` is “inactive”; for `CN1C(=O)CCS(=O)(=O)C1c1ccc(Cl)cc1` (stereo not given) it is “inactive”.
Take `CNC(=O)O/N=C/C(C)(C)S(C)=O` (stereo not given): the molecule was classed as inactive.
Take `Oc1c(Br)cc(Br)cc1Br`: the molecule was classed as inactive.
Turning to `ClCCOCCCl`, the call was inactive.
Then `O=P1(NCCCl)OCCCN1CCCl` (stereo not given), with “inactive”.
For the molecule `CC(=O)C1CCOC1=O` (stereo not given), the outcome was inactive.
Then `CC(C)CCCCCCOC(=O)c1ccccc1C(=O)OCCCCCCC(C)C`, with “inactive”.
Then `O=[N+]([O-])c1ccc(Cl)cc1`, with “inactive”; and `N#Cc1cccc(C#N)c1`, with “inactive”; and `Cc1cccc(N)c1C`, with “inactive”.
The entry for `Nc1nc(N)nc(NC2CC2)n1` is “inactive”.
As to `CC(C)c1cccc(C(C)C)c1O`, the molecule was classed as inactive.
The entry for `Cc1ccc(N=C=O)cc1N=C=O` is “inactive”; for `Nc1cccc(Cl)c1` it is “inactive”; for `CNC(=O)O/N=C/C(C)(C)S(C)(=O)=O` it is “inactive”.
The entry for `CCOP(=S)(OCC)Oc1cc(C)nc(C(C)C)n1` is “inactive”; for `C=CC(=O)OCCCCCC(C)C` it is “inactive”; for `O=[N+]([O-])c1cc([As](=O)(O)O)ccc1O` it is “inactive”.
Then `Cc1ccc(N)cc1`, with “inactive”; and `C[C@]12CC[C@H](O)CC1=CC[C@@H]1[C@@H]2CC[C@]2(C)C(=O)CC[C@@H]12`, with “inactive”.

These data come from PubChem BioAssay (Tox21).
